Among the test systems are K-562 leukemia; MALME-3M melanoma; MDA-MB-231 breast; RXF 393 renal; SF-268 CNS; SF-295 CNS; SF-539 CNS; UACC-257 melanoma; M14 melanoma; HCT-15 colon; HT29 colon; SNB-75 CNS; SNB-19 CNS; U251 CNS; PC-3 prostate; SK-MEL-5 melanoma; UACC-62 melanoma; LOX IMVI melanoma; SK-MEL-28 melanoma; SK-MEL-2 melanoma.
Common to all, as to test: NCI-60 one-dose screen, 48 h (100 = growth as untreated, 0 = no growth, -100 = all killed)
Conditions in all cases: 10 µM

Among the data in PubChem BioAssay (NCI) are growth values, retold here.

Each structure is given as a SMILES string. About 83,000 compounds went through this panel and 20% of them were active in at least one assay; those are over-represented in the sample as a whole.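 The test compound was applied at a single concentration to cells in 96-well plates for 48 hours, and percent growth was recorded.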 A number with no mark means an inactive call. Calls of active or inactive are those of the source. How the source made its calls: active means growth percent below 10; inactive means the rest.

On to `O=C(Nc1cccc(-n2cc(-c3ccncc3)c(-c3cc(O)cc(Cl)c3)n2)c1)c1cc(C(F)(F)F)cc(C(F)(F)F)c1`, for which the growth is 20.4% in the experiment with K-562 leukemia; 61.7% with MALME-3M melanoma; -34.6% (active) in the experiment with MDA-MB-231 breast; -10.3% (active) in the experiment on RXF 393 renal; 69.4% with SF-268 CNS; 15% with SF-295 CNS. In addition, the growth in the experiment with SF-539 CNS was 75.5%; with UACC-257 melanoma, 71%; with M14 melanoma, 24.5%; in the experiment on HCT-15 colon, 30.1%; in the experiment on HT29 colon, 19.7%; in the experiment on SNB-75 CNS, 52.7%. Besides, the growth in the experiment on SNB-19 CNS is 63.1%; in the experiment with U251 CNS it was 37.2%; in the experiment on PC-3 prostate, 21.7%; with SK-MEL-5 melanoma, 64.5%; with UACC-62 melanoma, 69.3%; with LOX IMVI melanoma, 10.5%. Besides, the values for the growth with SK-MEL-28 melanoma and in the experiment with SK-MEL-2 melanoma were 63.6% and 57.8%, respectively.

On to `O=C1/C(=C\c2ccc(Cl)cc2)CN(C(=S)Nc2ccccc2)C/C1=C\c1ccc(Cl)cc1`, for which the growth in the experiment on K-562 leukemia is 2.61% (active); in the experiment on MALME-3M melanoma it was -39.9% (active); in the experiment with MDA-MB-231 breast, -17.3% (active); in the experiment on RXF 393 renal it was -88.6% (active); in the experiment with SF-268 CNS, -72.4% (active); in the experiment with SF-295 CNS, -53.3% (active). Besides, the growth in the experiment on SF-539 CNS is -94.4% (active); in the experiment with UACC-257 melanoma it was -55.4% (active); in the experiment with M14 melanoma, -65.3% (active); in the experiment with HCT-15 colon, -34.7% (active); in the experiment with HT29 colon it was -77% (active); in the experiment with SNB-75 CNS, -36.3% (active). Moreover, the growth in the experiment on SNB-19 CNS is -72.9% (active); in the experiment on U251 CNS, -97.7% (active); in the experiment with PC-3 prostate, -55.6% (active); in the experiment on SK-MEL-5 melanoma, -73% (active); with UACC-62 melanoma, -70.4% (active); in the experiment with LOX IMVI melanoma it was -80.1% (active). Moreover, the growth in the experiment with SK-MEL-28 melanoma is -60.3% (active); with SK-MEL-2 melanoma it was -28.4% (active).

As for `O=C1/C(=C\c2ccc(Br)cc2)CN(C(=O)c2ccccc2F)C/C1=C\c1ccc(Br)cc1`, the growth in the experiment with K-562 leukemia was 1.26% (active); in the experiment on MALME-3M melanoma it was -2.95% (active); in the experiment with MDA-MB-231 breast, -4.72% (active); in the experiment with RXF 393 renal it was -76.6% (active); in the experiment on SF-268 CNS, 4.14% (active); with SF-295 CNS, -19.9% (active). Also, the growth in the experiment on SF-539 CNS was 3.38% (active); with UACC-257 melanoma, 30.6%; in the experiment with M14 melanoma, -47.8% (active); in the experiment on HCT-15 colon, 5.63% (active); with HT29 colon, -47.4% (active); in the experiment on SNB-75 CNS, 56.5%. The growth in the experiment on SNB-19 CNS was 54.3%; with U251 CNS, -66.6% (active); in the experiment with PC-3 prostate, 3.89% (active); with SK-MEL-5 melanoma it was 30.4%; with UACC-62 melanoma, -3.15% (active); with LOX IMVI melanoma, -85.5% (active). Further, the values for the growth with SK-MEL-28 melanoma and in the experiment on SK-MEL-2 melanoma were 15.1% and 66%, respectively.

For the compound `Nc1nc(-c2ccccc2Cl)cc(-c2ccc(Cl)cc2Cl)n1`, the growth in the experiment with K-562 leukemia is 27.3%; in the experiment with MALME-3M melanoma it was 86.6%; with MDA-MB-231 breast it was 65%; with RXF 393 renal, 75.8%; in the experiment with SF-268 CNS it was 65.9%; in the experiment with SF-295 CNS, 38.7%. For the same compound, the growth was 72.2% in the experiment on SF-539 CNS; 93% in the experiment with UACC-257 melanoma; 53.5% in the experiment on M14 melanoma; 90.2% with HCT-15 colon; 36.6% in the experiment on HT29 colon; 30.5% in the experiment with SNB-75 CNS. Moreover, the growth with SNB-19 CNS was 78.1%; in the experiment on U251 CNS, 65%; with PC-3 prostate, 74.2%; in the experiment on SK-MEL-5 melanoma, 75.2%; in the experiment with UACC-62 melanoma it was 63.1%; in the experiment on LOX IMVI melanoma, 55.4%. For the same compound, the growth in the experiment on SK-MEL-28 melanoma is 88%; in the experiment on SK-MEL-2 melanoma it was 96.3%.

As for `Nc1c(C(=O)Nc2ccccc2Cl)sc2nc3c(cc12)C(=O)CCC3`, the growth in the experiment on K-562 leukemia is 24.9%; in the experiment with MALME-3M melanoma it was 38.5%; in the experiment on MDA-MB-231 breast it was 70.3%; in the experiment on RXF 393 renal it was 61.7%; in the experiment with SF-268 CNS it was 95.7%; in the experiment with SF-295 CNS, 14.7%. Also, the growth is 69.9% with SF-539 CNS; 42.9% with UACC-257 melanoma; 50.2% with M14 melanoma; 32.8% in the experiment with HCT-15 colon; 40.2% in the experiment on HT29 colon; 52.4% in the experiment with SNB-75 CNS. The growth is 51.1% with SNB-19 CNS; 73.3% in the experiment on U251 CNS; 37.1% in the experiment with PC-3 prostate; 32.5% in the experiment on SK-MEL-5 melanoma; 47.1% in the experiment on UACC-62 melanoma; 55% with LOX IMVI melanoma. The growth in the experiment on SK-MEL-28 melanoma was 57.7%; with SK-MEL-2 melanoma, 35.4%.

As to `COc1cc2cc3c(nc2cc1OC)CCN3Cc1ccc(NC(=O)c2ccc(Cl)c(C(F)(F)F)c2)cc1`, the growth in the experiment with K-562 leukemia is 94.7%; in the experiment with MALME-3M melanoma, 68.8%; in the experiment on MDA-MB-231 breast it was 85.4%; in the experiment on RXF 393 renal it was 94.5%; in the experiment on SF-268 CNS, 102%; in the experiment with SF-295 CNS, 92.8%. Further, the growth in the experiment on SF-539 CNS was 81.1%; in the experiment on UACC-257 melanoma, 86.6%; in the experiment with M14 melanoma, 104%; in the experiment with HCT-15 colon it was 95.8%; with HT29 colon it was 105%; with SNB-75 CNS, 61.7%. For the same compound, the growth in the experiment with SNB-19 CNS is 86.6%; with U251 CNS, 84.6%; in the experiment on PC-3 prostate, 69.6%; in the experiment with SK-MEL-5 melanoma, 85%; in the experiment with UACC-62 melanoma, 79.9%; with LOX IMVI melanoma, 89.9%. Also, the growth in the experiment with SK-MEL-2 melanoma was 108%.

For the compound `CCOC(=O)N/N=C\C(C)=N\NC(=O)OCC`, the growth with K-562 leukemia is 98.7%; in the experiment with MALME-3M melanoma it was 84.5%; in the experiment with MDA-MB-231 breast, 111%; in the experiment on RXF 393 renal, 125%; in the experiment on SF-268 CNS, 105%; in the experiment with SF-295 CNS, 90.9%. The growth with SF-539 CNS is 99.9%; in the experiment on UACC-257 melanoma it was 92.6%; with M14 melanoma, 100%; with HCT-15 colon, 99.5%; in the experiment on HT29 colon, 98%; in the experiment on SNB-75 CNS, 92.1%. Moreover, the growth is 98.5% with SNB-19 CNS; 92.7% in the experiment on U251 CNS; 93% in the experiment with PC-3 prostate; 109% with SK-MEL-5 melanoma; 99.3% in the experiment on UACC-62 melanoma; 96.2% in the experiment with LOX IMVI melanoma. The growth in the experiment with SK-MEL-28 melanoma is 103%; with SK-MEL-2 melanoma, 111%.

In the case of `CSC1=NCCCC1`, the growth in the experiment on K-562 leukemia was 104%; in the experiment on MALME-3M melanoma, 109%; in the experiment with MDA-MB-231 breast it was 123%; with RXF 393 renal it was 108%; with SF-268 CNS, 109%; with SF-295 CNS it was 110%. Further, the growth is 111% in the experiment with SF-539 CNS; 100% in the experiment with UACC-257 melanoma; 108% with M14 melanoma; 101% in the experiment on HCT-15 colon; 120% with HT29 colon; 99.9% in the experiment with SNB-75 CNS. Also, the growth was 110% with SNB-19 CNS; 103% in the experiment with U251 CNS; 100% with PC-3 prostate; 106% in the experiment with SK-MEL-5 melanoma; 113% with UACC-62 melanoma; 98.4% in the experiment on LOX IMVI melanoma. The growth is 109% in the experiment on SK-MEL-28 melanoma and 105% in the experiment with SK-MEL-2 melanoma.
